Hits are enriched below; roughly 7.7% of the tested compounds scored in any of these assays.
FBPA Giardia inh = Giardia lamblia aldolase inhibition; A8B2U2; purified Giardia FBPA; Potency, µM (top dose mostly 59.6 µM), without a hit: top-dose activity, negative = inhibition, usual class: inhibitors; 290,000 compounds, 0.71% hits; AID 2451; further: potency means the concentration at half of the fitted maximal effect; nearly all actives have a fitted effect of over 55% in size
Target sequence (A8B2U2 whole entry, looked up): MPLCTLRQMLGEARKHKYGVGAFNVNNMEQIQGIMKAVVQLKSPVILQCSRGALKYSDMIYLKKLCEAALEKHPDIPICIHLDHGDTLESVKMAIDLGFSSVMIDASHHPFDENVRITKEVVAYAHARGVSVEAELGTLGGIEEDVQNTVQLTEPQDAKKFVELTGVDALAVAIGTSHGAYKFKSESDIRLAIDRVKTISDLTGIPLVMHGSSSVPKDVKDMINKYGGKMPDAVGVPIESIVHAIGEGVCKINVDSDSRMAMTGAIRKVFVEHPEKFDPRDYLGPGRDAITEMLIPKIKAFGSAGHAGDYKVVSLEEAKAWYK
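Giardia FBPA (40 nM reagent) was preincubated 10 min at RT with compound (up to 57.5 uM final), then substrate plus GAPDH/TPI/NAD/arsenate coupling system with diaphorase/resazurin was added; resorufin fluorescence (525/598 nm) was read after 20 min.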
HCMV inh = blocks human cytomegalovirus replication. AID 1259415. HFF cells, HCMV-luciferase reporter, 72 h; active compounds read low. activity change, negative = inhibition, % at 57.5 µM. 410,000 compounds, 4.5% hits; in the data active means activity change below about -60%; inconclusive means no clear call, values can overlap the other calls; inactive means above about -39%
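HFF cells seeded 16 h at 37C, treated with compounds, infected with luciferase-reporter HCMV at MOI 1 PFU/cell; luciferase read at 72 h post infection, normalized to buffer-only and Salinomycin controls.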
FMDV antiviral = foot and mouth disease virus antiviral activity; 410,000 compounds, 1.2% hits; AID 1159524; Potency, µM (top dose mostly 57.9 µM), without a hit: at the top dose activity change, negative = inhibition, actives largely listed as inhibitors; FMDV antiviral cell-based qHTS; calls by dose curve; tested in HEK293T cells; further: read-out not given here; potency means the concentration at half of the fitted maximal effect; nearly all actives have a fitted effect of over 45% in size
RE007 growth inh = less growth of the S. pombe RE007 Vpr strain. S. pombe RE007 Vpr strain, BacTiter-Glo ATP luminescence, 24 h. Potency, µM (titrated, usually from 92.2 µM), inactives show at the highest dose activity change, negative = less growth, hits mostly inhibitors. 360,000 compounds, 0.21% hits; active means well fitted falling curve with a large enough effect; inconclusive means small, poorly fitted or top-dose-only effect; inactive means no such curve, though single readings can be large or run the other way; further: potency means the concentration at half of the fitted maximal effect; nearly all actives have a fitted effect of over 50% in size
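Fission yeast RE007 carrying one integrated HIV-1 vpr copy, seeded at OD 0.01 in PMG+AL medium with 23 nL pinned compound. Grown 24 h at 30 degrees; viability read by BacTiter-Glo luminescence after 5 min.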
Sm TGR block = inhibitors of Schistosoma mansoni thioredoxin glutathione reductase. Q962Y6. purified TGR, DTNB reduction, TNB absorbance 405 nm. AID 485364. Potency, µM (doses to about 114 µM), without a hit: at the top dose activity change, negative = inhibition, most hits filed as inhibitors. 360,000 compounds, 3% hits; further: potency means the concentration at half of the fitted maximal effect; nearly all actives have a fitted effect of over 60% in size
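TGR 20 nM + NADPH 100 uM (dispensed conc.), cpd preinc 15 min RT; start with NADPH (500 uM addition) then DTNB (15 mM addition). Kinetic TNB absorbance, 405 nm filter. Four-parameter Hill fit across titration.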
Tb PYK inh = T. brucei pyruvate kinase inhibition. AID 624173. Potency, µM (titrated, usually from 76.8 µM), for inactives: at the highest dose activity, negative = inhibition, most hits filed as inhibitors. 410,000 compounds, 0.12% hits. TbPYK enzyme, Kinase-Glo Plus ATP luminescence, 45 min; further: potency means the concentration at half of the fitted maximal effect; nearly all actives have a fitted effect of over 50% in size
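Readout: single end-point luminescence (Kinase-Glo Plus, 10 min). Reaction conditions were TbPYK/substrate plus 130 uM ADP, 45 min at RT, pH 7.2 TEA buffer. No-enzyme wells served as controls, and data were normalized before concentration-response fitting.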
The depositor's hits bear a star; ? = inconclusive; . = no result shown; ! = not active in a repeat; [ ] = remark or other dose. Unless noted, the call rests on the fitted dose curve; in most records, active means well fitted curve in the direction sought with a large enough effect; inconclusive means small, poorly fitted or top-dose-only effect, or another doubt; inactive means no such curve, though single readings can be large; an effect the other way counts as inactive or inconclusive. On the % scale 0 is the no-effect control and ±100 the full control effect.

SMILES	FBPA Giardia inh	HCMV inh	FMDV antiviral	RE007 growth inh	Sm TGR block	Tb PYK inh
COC(=O)[C@H]1[C@H]2C[C@@H]3c4[nH]c5ccccc5c4CCN3C[C@H]2C[C@@H](OC(=O)c2cc(OC)c(OC)c(OC)c2)[C@@H]1OC	.	.	.	.	.	2%
C#CCN1CC(COc2ccccc2)OCCS1(=O)=O (stereo not given)	.	15	.	.	.	.
CCC(=O)N1CCN(c2ccccc2NC(=O)c2ccc([N+](=O)[O-])o2)CC1	-8%	-65*	-9%	-5%	?	-2%
COc1ccc(NC(=O)Cc2ccc(Cl)cc2Cl)cn1	-8%	-101*	-13%	11%	-15%	3%
COc1cc(NC(=O)CN2C(=O)C(=O)N(CC(C)C)C2=O)cc(OC)c1	.	.	0%	-22%	-1%	-1%
Cc1ccc(C(C)C)c(OCC(=O)Nc2ccc(S(=O)(=O)Nc3onc(C)c3C)cc2)c1	.	28	-10%	.	-4%	-11%
Brc1ccc(N/N=C(/N=Nc2nn[nH]n2)c2ccccc2)cc1	?	-100*	-23%	-1%	0%	-18%
CC(C)C[C@H]1COc2cccc(N3CCOCC3)c2S(=O)(=O)N1	.	-16	.	.	.	.
O=C(/C=C/c1ccco1)Nc1nc(-c2ccc(F)c(F)c2)cs1	5%	.	35µM*	13%	40µM*	-1%
O=C(Cn1ncc2c1-c1ccccc1OC2)N(Cc1ccco1)C1CCCCC1	6%	7	-17%	0%	?	-5%
Cc1ccc(Cl)cc1N1CCN(C(=O)Cn2ncn3cccc3c2=O)CC1	-3%	-76*	?	-13%	-20%	-3%
S=C(Nc1ccc(Br)cc1)NC1CCCC1	3%	-65*	36%	8%	-14%	-15%
O=C(Nc1ccc2nc(SCc3ccc(Cl)cc3)sc2c1)c1ccccc1C(=O)N1CCOCC1	-3%	-9	?	-1%	-24%	3%
COc1ccc(-c2nc3scc(CCNS(=O)(=O)c4ccc(F)cc4F)n3n2)cc1OC	.	-17	-18%	.	-22%	0%
O=C(O)/C=C\C(=O)Nc1ccccc1C#Cc1ccccc1	2%	-13	35%	-9%	40µM*	-15%
CC(Oc1ccccc1F)C(=O)Nc1ccc2ccccc2c1 (stereo not given)	-7%	-77*	14%	-9%	5%	1%
Cc1nc(C)c(C(=O)Nc2ccc(Oc3ccccc3)cc2)o1	-3%	-89*	-30%	15%	3%	-11%
COc1ccc(CCNC(=O)CCCn2c(=O)c3ccccc3n(CC(=O)Nc3cc(Cl)ccc3C)c2=O)cc1OC	.	2	-23%	.	7%	-1%
Cc1[nH]c2ccccc2c1C(=O)COC(=O)c1ccc([N+](=O)[O-])s1	-17%	119	-9%	63µM*	.	-2%
Cc1ccc(CN(C)C(=O)C2CCC(=O)N(CCc3ccccc3)C2)o1 (stereo not given)	-15%	59	67%	-11%	13µM*	?
CC(C)(C)OC(=O)NC(Cc1ccccc1)C(=O)O (stereo not given)	-2%	-15	-15%	12%	-4%	-5%
Clc1ccc(-n2nnnc2Sc2ncnc3sccc23)cc1	.	-81*	40µM*	?	.	6%
O=C(Nc1ccc(Nc2ccccc2)cc1)N1CCOCC1	-1%	-63*	4%	-11%	-8%	-9%
COc1ccc(OC)c(-c2cc(Cl)c3c(c2)CC(CNC(=O)/C=C/c2ccccn2)O3)c1 (stereo not given)	.	.	11%	.	.	.
Cc1nc2c(Br)cc(Br)cc2c(=O)n1-c1ccccc1NC1OCC(O)C(O)C1O (stereo not given)	.	-77*	-15%	9%	.	-3%
SMILES	FBPA Giardia inh	HCMV inh	FMDV antiviral	RE007 growth inh	Sm TGR block	Tb PYK inh
Cc1ccccc1C(=O)NNC1CC(=O)N(c2ccc3c(c2)OCCO3)C1=O (stereo not given)	6%	-24	-13%	6%	3%	3%
Cc1nc(N2CCN(Cc3ccc4c(c3)OCO4)CC2)c2oc3ccccc3c2n1	.	-30	28µM*	-7%	.	-2%
O=C1CC(N2CCC(c3nc4ccccc4o3)CC2)C(=O)N1 (stereo not given)	3%	?	3%	-21%	35µM*	-1%
CC(C)c1nnc(NC(=O)c2c(O)c3cccc4c3n(c2=O)CCC4)s1	6%	-96*	-10%	-2%	11%	-1%
CCN1CCN(Cc2c(O)ccc3oc(C)c(C(=O)Nc4ccc(OC)c(Cl)c4)c23)CC1	.	-18	-27%	.	-5%	0%
O=C(O)C1C2C=CC(O2)C1C(=O)Nc1ccc2c(c1)OCCO2 (stereo not given)	-19%	.	.	.	35µM*	.
O=c1oc2ccccc2cc1-c1cn2cc(Cc3cc(Cl)ccc3Cl)sc2n1	.	6	12%	.	-2%	0%
Cc1ccc(CNC(=O)CCS(=O)(=O)c2cc3c(cc2Cl)NC(=O)CO3)cc1	10%	-105*!	-4%	4%	-8%	-25%
Cn1c(=O)oc2cc(S(=O)(=O)NCCC(=O)Nc3ccc(F)cc3F)ccc21	.	9	-5%	.	-3%	4%
O=C(O)/C=C/c1ccc([N+](=O)[O-])o1	-6%	-36	-23%	-6%	28µM*	-9%
O=C(CSC1=N/C(=C/c2ccco2)C(=O)N1c1ccc(OC(F)F)cc1)NC1CCS(=O)(=O)C1 (stereo not given)	-18%	-6	-26%	1%	40µM*	0%
Cc1ccc(N/C=C/c2onc(C)c2[N+](=O)[O-])cc1	1%	0	18%	-6%	4%	0%
Nc1nnc(Cc2ccc(Cl)cc2Cl)s1	2%	14	-15%	7%	-8%	7%
O=C(/C=C/c1ccccc1)Nn1c(-c2cccs2)nc2ccccc2c1=O	7%	-61*	-9%	-16%	-4%	10%
O=C(CSc1ncn[nH]1)NCCc1ccc(Cl)cc1Cl	.	-24	0%	6%	5%	-4%
Cc1cc(C)nc(Nc2nc(C(N)Cc3ccccc3)cs2)n1 (stereo not given)	.	-73*	13%	-19%	.	1%
CC1CCN(C(=O)CSc2nc3ccccc3nc2Cc2ccccc2)CC1	.	3	-13%	.	1%	-1%
Cc1ccc(C(C(=O)NCC2CCCO2)N(C(=O)c2snc(C(N)=O)c2N)c2ccc(F)cc2)o1 (stereo not given)	-1%	-75*	-14%	0%	10%	0%
CN(C)c1ncc2nc(-c3ccccc3)c(=O)n(C[C@H]3CCCO3)c2n1	-20%	.	4%	.	.	.
